Screens: PubChem, National Center for Advancing Translational Sciences (NCATS)
Sampled rows, rich in hits. Any-hit rate of the full collection: about 8.8%.
HPGD block: HPGD (human) dehydrogenase inhibition; 150,000 compounds, 4.3% hits; Potency, µM, most hits filed as inhibitors; AID 894; P15428; purified HPGD, NADH fluorescence kinetic, PGE2 substrate
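NADH formation kinetics: reaction with 30 uM PGE2 and 1 mM NAD+ (final), 20 nM enzyme, Tris-HCl pH 8 with Tween 20, after 15 min compound preincubation at room temperature. Fluorescence change, last versus first of five reads.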
Lamin A splicing: modulators of lamin A splicing; HeLa LMNA splicing GFP/RFP minigene ratio, 48 h; Potency, µM (titrated, usually from 46.1 µM), most hits filed as inhibitors; 200,000 compounds, 0.01% hits; AID 1487; active = well fitted inhibition curve with a large enough effect in the signal ratio, with a control signal flat, not every such curve was filed as active; inconclusive = small, poorly fitted or top-dose-only effect, or effect the other way, or a change in a side signal; the % refers to the signal ratio
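S3 HeLa stable clones carrying a lamin A-EGFP splicing minigene plus DsRed2 were seeded at 600 cells/well in Opti-MEM with 2% FBS, pin-dosed and incubated 48 h at 37°C. Acumen cytometry (488 nm) gave the GFP/RFP total-intensity ratio.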
HttQ103 aggreg: reduces HttQ103-GFP aggregates in PC12 cells; PC12 HttQ103-GFP aggregates, Acumen cytometry, 40 h; Potency, µM (series often up to 46.1 µM), hits mostly inhibitors; AID 1688; 220,000 compounds, 1.1% hits; active = well fitted curve in the direction sought with a large enough effect; inconclusive = small, poorly fitted or top-dose-only effect, or another doubt; inactive = no such curve, though single readings can be large; an effect the other way counts as inactive or inconclusive; note: nearly all actives have a fitted effect of over 60% in size
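Using laser scanning cytometry, GFP-positive aggregates were counted after lysis of PC12 cells induced with 100 nM tebufenozide to express HTT exon 1 Q103–GFP. Compounds were tested in titration.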
ALDH1A1 block: blocks purified human ALDH1A1 activity; P00352; Purified ALDH1A1, NADH fluorescence, propionaldehyde substrate; Potency, µM (series often up to 75.3 µM), usual class: inhibitors; 220,000 compounds, 7.3% hits
Target sequence (P00352 whole entry, looked up): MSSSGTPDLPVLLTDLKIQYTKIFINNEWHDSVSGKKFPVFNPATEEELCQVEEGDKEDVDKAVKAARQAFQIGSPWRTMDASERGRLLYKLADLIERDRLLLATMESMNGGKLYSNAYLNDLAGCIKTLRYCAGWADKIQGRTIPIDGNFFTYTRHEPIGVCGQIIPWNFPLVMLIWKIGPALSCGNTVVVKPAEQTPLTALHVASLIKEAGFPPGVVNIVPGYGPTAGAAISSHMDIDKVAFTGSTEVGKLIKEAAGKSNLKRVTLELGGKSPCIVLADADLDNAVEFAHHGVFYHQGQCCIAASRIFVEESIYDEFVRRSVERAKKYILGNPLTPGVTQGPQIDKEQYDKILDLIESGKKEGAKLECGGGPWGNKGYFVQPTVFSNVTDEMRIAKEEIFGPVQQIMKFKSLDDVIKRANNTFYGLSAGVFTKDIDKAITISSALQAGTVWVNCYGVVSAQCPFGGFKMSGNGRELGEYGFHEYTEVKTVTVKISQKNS
HTT cytoprotect: cytoprotection in Huntington HTT-Q103 PC12 cell model; PC12 HTT-Q103 induced, cytoprotection, ATP luminescence, 40 h; Potency, µM (top dose mostly 56.4 µM), actives largely listed as activators; 230,000 compounds, 0.14% hits; AID 1471; active = well fitted curve in the direction sought with a large enough effect; inconclusive = small, poorly fitted or top-dose-only effect, or another doubt; inactive = no such curve, though single readings can be large; an effect the other way counts as inactive or inconclusive; note: nearly all actives have a fitted effect of over 45% in size
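Compounds were screened for protection of PC12 cells against cell death after tebufenozide induction (100 nM final) of mutant Huntingtin exon 1 (Q103) fused to GFP.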
Large screens that a line does not name were inactive. Unless noted, calls come from the whole dose curve; as a rule, active = well fitted inhibition curve with a large enough effect (not every such curve was filed as active); inconclusive = small, poorly fitted or top-dose-only effect, or another doubt; inactive = no such curve, though single readings can be large or run the other way.

O=C(CSc1ccc(-c2ccccn2)nn1)c1ccc([N+](=O)[O-])cc1	ALDH1A1 block 1µM (no result: HPGD block, Lamin A splicing)
O=C(c1ccc(S(=O)(=O)Nc2ccc(F)cc2)cc1)N1CCN(c2ccccn2)CC1	HttQ103 aggreg 14.1µM (no result: HPGD block)
COc1ccc(C(=O)N2CCC3(CCCN(C)C3)CC2)cc1	none (no result: Lamin A splicing, HttQ103 aggreg)
CCOC(=O)c1[nH]c2c(c1-c1ccccc1)C(=O)CC(c1ccc(OC)c(OC)c1)C2 (stereo unspecified)	Lamin A splicing inconclusive, ALDH1A1 block 13µM (no result: HTT cytoprotect)
Cc1ccc(Cn2c(O)c(N=NC(=S)Nc3ccccc3F)c3cc(S(=O)(=O)N4CCOCC4)ccc32)cc1	ALDH1A1 block inconclusive (no result: HPGD block)
Cc1cc2cc(CNC(=O)c3ccc(S(=O)(=O)N(C)C)cc3)ccc2n1C	none
Cc1ccc(-n2c(C)cc(C(=O)NS(=O)(=O)c3ccc(C)cc3)c2C)cc1	none
Cc1cccc(-n2nc(CC#N)c(C#N)c2N)c1	Lamin A splicing inconclusive (no result: HPGD block)
Cc1ccc(-c2ccccc2)n1-c1ccc(C(=O)O)cc1	HttQ103 aggreg inconclusive, ALDH1A1 block 25.1µM
COc1cccc(S(=O)(=O)NCc2ccc(C(=O)NCC3CCCO3)cc2)c1 (stereo unspecified)	HPGD block 16µM, ALDH1A1 block 14µM
COc1ccc(CNS(=O)(=O)c2cc3c(cc2C)n(C)c(=O)c(=O)n3C)cc1	none (no result: HPGD block, HttQ103 aggreg, ALDH1A1 block, HTT cytoprotect)
CC1(C)CC(=O)C(C(C2=C(O)CC(C)(C)CC2=O)c2ccc(Cl)c([N+](=O)[O-])c2)C(=O)C1 (stereo unspecified)	none (no result: HPGD block)
Cc1cc(C(=O)CSc2nnc(-c3ccco3)o2)c(C)n1Cc1ccco1	ALDH1A1 block inconclusive
CCCN1CCCc2cc(CN)ccc21	Lamin A splicing inconclusive, HttQ103 aggreg 13µM, ALDH1A1 block inconclusive (no result: HPGD block)
COc1ccc2nc(NC(=O)CSC3=NCCS3)sc2c1	Lamin A splicing inconclusive
COc1ccc(C2C(C(=O)N3CCN(c4ccccc4)CC3)c3ccccc3C(=O)N2C)cc1OC (stereo unspecified)	ALDH1A1 block inconclusive
Cc1ccc(N2C(=O)CN(Cc3sccc3C)C2=S)cc1C	HPGD block 3.16µM, Lamin A splicing inconclusive, HttQ103 aggreg inconclusive, ALDH1A1 block inconclusive
O=C(NC1CCCC1)c1sc(=S)n2c1[nH]c(=O)c1ccccc12	Lamin A splicing inconclusive, HttQ103 aggreg 8.91µM, ALDH1A1 block inconclusive
CCN(CC)CC[n+]1ccc2c(C)c3[nH]c4ccc(O)cc4c3c(C)c2c1	HPGD block inconclusive (no result: Lamin A splicing, HttQ103 aggreg)
Cc1cc2sc(C)[n+](CCCOS(=O)(=O)O)c2cc1C	none (no result: Lamin A splicing, HttQ103 aggreg)
CC(C)CC(=O)Nc1ccc(C(=O)NNC(=S)NC(=O)C2CCCCC2)cc1	Lamin A splicing inconclusive, HttQ103 aggreg 10µM
CCCCCn1cnc2c(sc3nc4c(cc32)CSC(C)(C)C4)c1=O	HPGD block inconclusive, ALDH1A1 block 2.82µM
Brc1cc2c(cc1/C=N/Nc1nc(N3CCCCC3)nc(N3CCCCC3)n1)OCO2	none (no result: HPGD block, Lamin A splicing)
CCn1cc(C(=O)Nc2ccc(C(=O)N3CCCC3)cc2)c(=O)c2ccc(C)nc21	HPGD block 3.98µM
CC(C)C[C@@H](CC(=O)N[C@H](CC(=O)N[C@@H]1CCCC[C@H]1C(=O)N[C@H](CC(=O)N[C@@H](CCC(=O)O)CC(=O)O)CC(C)C)C(C)C)NC(=O)[C@@H]1CNCC[C@H]1N	ALDH1A1 block inconclusive (no result: Lamin A splicing, HttQ103 aggreg)
CC1(C)CC(=O)C=C(NNC(=O)c2ccccc2O)C1	none
Cc1ccc(NC(=O)CSc2nnc(-c3n[nH]c4ccccc34)n2-c2ccccc2)c(C)c1	Lamin A splicing inconclusive, ALDH1A1 block 20µM
Fc1ccc(Nc2ccnc(-c3ccoc3)n2)cc1	Lamin A splicing inconclusive, ALDH1A1 block 32µM (no result: HPGD block, HttQ103 aggreg)
COc1ccc(C(=O)OCC(=O)Nc2ccccc2)cc1[N+](=O)[O-]	ALDH1A1 block inconclusive (no result: HPGD block)
CCOC(=O)N1CCC(N(C(=O)Nc2ccc(Cl)c(Cl)c2)C(C)CC)CC1 (stereo unspecified)	HPGD block 20µM, Lamin A splicing inconclusive, HttQ103 aggreg inconclusive, ALDH1A1 block inconclusive
COc1ccc(OC)c(Nc2ccc(C(=O)O)cc2[N+](=O)[O-])c1	HPGD block 16µM
O=C(N/N=C/c1cn(-c2ccccc2)nc1-c1cc2ccccc2o1)c1ccncc1	Lamin A splicing inconclusive, HttQ103 aggreg 10µM
Cc1cc(C(C)(C)C)c(OCCCN2CCOCC2)c(C(C)(C)C)c1	none (no result: Lamin A splicing, HttQ103 aggreg)
O=C(CCCSc1nc(-c2ccco2)cc(C(F)(F)F)n1)Nc1ccc2c(c1)OCO2	HPGD block 20µM, Lamin A splicing inconclusive, ALDH1A1 block 15.8µM
Cc1nnc(NC(=O)CSc2cn(CCNC(=O)c3ccccc3)c3ccccc23)s1	Lamin A splicing inconclusive, ALDH1A1 block 1.58µM
